Source: PubChem (Columbia University Molecular Screening Center)
Shown is part of a subset that was picked to be rich in hits.
VCAM1 TNFa pot – potentiators of TNFa-induced VCAM1 expression, primary screen, imaging, HUVEC, TNFa stimulus, immunofluorescence. HUVEC TNFa-stimulated VCAM-1 immunofluorescence, high-content imaging; scaled per plate to unstimulated/TNFa-only wells. activation, % at 2 µM. actives 0.19% (n = 93,000);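 active = activation above the screen mean plus 3 SD, with well images confirming the hit on visual review, cut at about 28% in these data, passing the limit was not always enough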;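 also: signal is the number of cytoplasmic VCAM-1 stained grains per positive cell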
VCAM1 pot conf – potentiators of TNFa-induced VCAM1 expression, confirmation, imaging, HUVEC, triplicate retest | shares compounds with VCAM1 TNFa pot | HUVEC TNFa-stimulated VCAM-1 immunofluorescence imaging | activation, % at 2 µM | 230 tested, under 10 active | AID 1034, 2008;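 active = activation above 30% in triplicate retests at 2 µM, then confirmed by visual review of the well images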;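 also: scaled per plate between unstimulated and TNFa-stimulated DMSO control wells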
The depositor's hits bear a star.

SMILES	VCAM1 TNFa pot	others
CCNc1ccc(P(=S)(N(C)C)N(C)C)cc1	-21
O=P(/C(=N/O)N1CCOCC1)(N1CCOCC1)N1CCOCC1	-1
CCC(=O)OC1(c2cccc(C)c2)CC(C)N(C)CC1C (stereo unspecified)	-4
CCC(=O)c1cc(F)c(N2CCN(CC)CC2)cc1C	-1
Cc1ccccc1-n1c(C)nc2sccc2c1=O	-8
CCCCNc1ccncc1S(=O)(=O)NC(=O)NC(C)C	6
C=C1N2CCC(CC2)C1(O)c1ccccc1C (stereo unspecified)	-41
Cn1c(=O)cc(OCC(=O)N2CCN(Cc3ccc4c(c3)OCO4)CC2)c2ccccc21	-16
CCOc1cccc(OCC)c2c(C)[n+](CC3CCCO3)c(C)c1-2 (stereo unspecified)	32*	VCAM1 pot conf=4
CCCC12CN3CN(C1)CC(CCC)(C3)C2O (stereo unspecified)	33*	VCAM1 pot conf=-20
